Data on 53 compounds can be found in PubChem BioAssay AID1259421 (Broad Institute, 2018).

Values joined by “and” are separate entries in the source; they are usually repeats but may differ in a detail not shown here. Identical values can stand only once. Hit rate of the full screen: of about 6,400 compounds, about 610 (9.5%) were called active. No stated cut-off is given here; in the data, active means activity change below about -70%; inconclusive means no clear call, values can overlap the other calls; inactive means above that. The sample as a whole holds a higher share of actives than the screen did. Some compounds were tested as several samples or in several runs, with calls that do not always agree.

The nature of this test: Toxoplasma gondii ME49Luc growth in HeLa cells, luciferase, no IFN-y, primary screen (AID 1259421). Particulars: T. gondii ME49Luc in HeLa, 72 h, stronger effect = lower value, concentration not given here.
For `COc1cc(Br)c(S(=O)(=O)Nc2ccc(Cl)c(O[C@@H]3CCN(C)C3)c2)cc1OC`, the activity change, negative = inhibition is 5.97% (inactive).

Regarding `Cc1cc(F)c(Nc2ncnc3cc(OCc4ccccc4)ccc23)cc1O`, the activity change, negative = inhibition is -65.2% (inactive) and -70.4% (active).

As to `CNc1cc2ncnc(Nc3cccc(Br)c3)c2cc1N`, the activity change, negative = inhibition was -8.12% (inactive).

Consider `CN(C)[C@@H](CCOc1cccc2ccccc12)c1ccccc1`, for which the activity change, negative = inhibition was 16.9% (inactive).

As to `NC(N)=NCCN1CCCCCCC1`, the activity change, negative = inhibition is 8.88% (inactive).

On to `CC(C)CCN1c2nc(Nc3cc(F)c(O)c(F)c3)ncc2N(C)C(=O)C1C` (stereo not drawn), for which the activity change, negative = inhibition was -84.4% (active).

As for `O=c1[nH]nc2c3c(cccc13)NC(CN1Cc3ccccc3C1)=N2`, the activity change, negative = inhibition was 12.4% (inactive).

Turning to `COc1ccc2cc(-c3cc(-c4cc(Cl)cc(Cl)c4)nn3[C@@H](C)c3ccc(C(=O)NCCC(=O)O)cc3)ccc2c1`, the activity change, negative = inhibition was -64.1% (inactive).

Turning to `CN(C)Cc1cccc(N=C(c2ccccc2)c2c(O)[nH]c3cc(C(N)=O)ccc23)c1`, the activity change, negative = inhibition is 9.28% (inactive) and -68.3% (inactive).

In the case of `COc1cc2c(cc1O)CC[C@@H]1[C@@H]2CC[C@]2(C)[C@@H](O)CC[C@@H]12`, the activity change, negative = inhibition is -44.5% (inactive).

For the compound `COC(=O)[C@H](Cc1ccc([N+](=O)[O-])cc1)NC(=O)c1cccc2ccccc12`, the activity change, negative = inhibition was 3.56% (inactive).

Take `CCC(=O)OCC(=O)C1(OC(=O)CC)[C@H](C)C[C@H]2C3[C@H](Cl)CC4=CC(=O)C=C[C@]4(C)[C@H]3[C@@H](O)C[C@@]21C` (stereo partly drawn): the activity change, negative = inhibition is 11.6% (inactive).

For the compound `CCC[C@@H]1C[C@@H](C(=O)NC(C(C)Cl)[C@H]2O[C@H](SC)[C@H](O)[C@@H](O)[C@H]2O)N(C)C1` (stereo partly drawn), the activity change, negative = inhibition is -1.81% (inactive) and 9.35% (inactive).

`CCn1cc(-c2ccnc3[nH]c(-c4cccc(CN(C)C)c4)cc23)c(-c2ccc(NC(=O)N(C)C)cc2)n1`: the activity change, negative = inhibition is -82.3% (active).

In the case of `CC(C)CC(NC(=O)N1CCCCCC1)C(=O)NC(Cc1cn(C)c2ccccc12)C(=O)NC(Cc1ccccn1)C(=O)O` (stereo not drawn), the activity change, negative = inhibition was 5.64% (inactive).

Consider `Cc1cc(CC(C)CC(C)(C)C)n(O)c(=O)c1` (stereo not drawn), for which the activity change, negative = inhibition is -84.1% (active).

`Cn1ncc(Cl)c1-c1cc(C(=O)N[C@H](CN)Cc2cccc(F)c2)sc1Cl`: the activity change, negative = inhibition was -49.2% (inactive).

On to `Nc1ncnc2c1C(=O)N(c1ccc(C3CCC(CC(=O)O)CC3)cc1)CCO2` (stereo not drawn), for which the activity change, negative = inhibition is 6.2% (inactive).

Regarding `C[C@H](NC(=O)C(C)(C)Oc1ccc(C(F)(F)F)cn1)[C@@H](Cc1ccc(Cl)cc1)c1cccc(C#N)c1`, the activity change, negative = inhibition is -17.6% (inactive).

For the compound `CC(C)C(N)=O`, the activity change, negative = inhibition is 7.84% (inactive).

Regarding `CO[C@H]1C=CO[C@@]2(C)Oc3c(C)c(O)c4c(O)c(c5c(c4c3C2=O)NC2(CCN(CC(C)C)CC2)N=5)=NC(=O)/C(C)=C\C=C/[C@H](C)[C@H](O)[C@@H](C)[C@@H](O)[C@@H](C)[C@H](OC(C)=O)[C@@H]1C`, the activity change, negative = inhibition was -31.1% (inactive).

`CC(=O)OCC(=O)[C@@]1(O)CCC2C3CCC4=CC(=O)CC[C@]4(C)C3[C@@H](O)C[C@@]21C` (stereo partly drawn): the activity change, negative = inhibition was -6.4% (inactive) and -14.3% (inactive).

Take `Cc1[nH]c(/C=C2\C(=O)Nc3ccc(S(=O)(=O)N(C)c4cccc(Cl)c4)cc32)c(C)c1C(=O)N1CCN(C)CC1`: the activity change, negative = inhibition was -35.8% (inactive).

For `CC(=O)[C@@]12O[C@](C)(c3ccccc3)O[C@@H]1CC1C3CCC4=CC(=O)CC[C@]4(C)C3CC[C@@]12C` (stereo partly drawn), the activity change, negative = inhibition is -11.3% (inactive).

With `CCCCCCCC/C=C\CCCCCCCC(=O)N[C@@H](CO)Cc1ccc(O)cc1`, the activity change, negative = inhibition is 4.92% (inactive).

As to `CCCCCCCCCCOc1cc2c(=O)c(C(=O)OCC)c[nH]c2cc1OCC`, the activity change, negative = inhibition was 30.1% (inactive).

Turning to `CC[C@@H]1C(=O)N(C)c2cnc(Nc3ccc(C(=O)NC4CCN(C)CC4)cc3OC)nc2N1C1CCCC1`, the activity change, negative = inhibition is -62.8% (inactive).

Consider `NC(Cc1ccccn1)c1ccccc1` (stereo not drawn), for which the activity change, negative = inhibition is 13% (inactive).

As for `CCNC(=O)c1noc(-c2cc(C(C)C)c(O)cc2O)c1-c1ccc(CN2CCOCC2)cc1`, the activity change, negative = inhibition was -87.9% (active).

Regarding `OC1C(O)C(O)C(O)C(O)C1O` (stereo not drawn), the activity change, negative = inhibition was 18.3% (inactive).

As to `Cc1cc(Cl)ccc1OCCCC(=O)NO`, the activity change, negative = inhibition was -90% (active).

Consider `O=C(NO)c1cnc(N2CCN(S(=O)(=O)c3ccc4ccccc4c3)CC2)nc1`, for which the activity change, negative = inhibition was -82.9% (active).

Turning to `Cc1cc(Nc2ccc(NC(=O)c3ccc(Nc4ccnc5ccccc45)cc3)cc2)nc(N)n1`, the activity change, negative = inhibition was -89.9% (active).

`Nc1c[n+](N2CCOCC2)no1`: the activity change, negative = inhibition is 18.8% (inactive).

With `C=CC(=O)Nc1cccc(Nc2nc(Nc3ccc(Oc4ccnc(C(=O)NC)c4)cc3)ncc2F)c1`, the activity change, negative = inhibition is -38.8% (inactive).

In the case of `CC(NCCc1ccc(O)cc1)C(O)c1ccc(O)cc1` (stereo not drawn), the activity change, negative = inhibition was 1.92% (inactive) and 4.83% (inactive).

As to `O=C(O)[C@H]1CN(CCCP(=O)(O)O)CCN1`, the activity change, negative = inhibition was 4.53% (inactive).

Regarding `CC(C)CCOC(=O)c1ccc(N(C)C)cc1`, the activity change, negative = inhibition was 67.6% (inactive).

As to `OC[C@H]1O[C@@H](n2cnc3c(NC4CCCC4)nc(Cl)nc32)[C@H](O)[C@@H]1O`, the activity change, negative = inhibition is 3.31% (inactive).

With `Fc1ccc(-c2nc3n(c2-c2ccncc2)CCS3)cc1`, the activity change, negative = inhibition is -79.8% (active).

On to `C[C@]12C=CC(=O)C=C1CCC1C3C[C@@H](O)[C@](O)(C(=O)CO)[C@@]3(C)C[C@H](O)[C@@]12F` (stereo partly drawn), for which the activity change, negative = inhibition is -10.6% (inactive).

Turning to `COCCOc1ccc2c(c1)ncn2-c1ccc2cccc(N3CCC(N)CC3)c2n1`, the activity change, negative = inhibition is -89.9% (active).

In the case of `C[C@H](N)C(=O)N[C@@H](C)P(=O)(O)O`, the activity change, negative = inhibition is 9.38% (inactive).

For the compound `CN(Cc1ccccc1)C(=O)C(Cc1ccc2ccccc2c1)NC(=O)C1CCCN1C(=O)Nc1ccccc1[N+](=O)[O-]` (stereo not drawn), the activity change, negative = inhibition is 0.794% (inactive).

On to `CC(C)(C#N)c1ccc(N2C(=O)OCc3cnc4ccc(-c5cnc6ccccc6c5)cc4c32)cc1`, for which the activity change, negative = inhibition is -90.7% (active).

Take `O=C(Nc1ccc([N+](=O)[O-])cc1O)Nc1ccccc1Br`: the activity change, negative = inhibition is -48.5% (inactive) and -4.88% (inactive).

With `COc1cccc(N2CCN(C3=Nc4c(F)cccc4[C@H](CC(=O)O)N3c3cc(C(F)(F)F)ccc3OC)CC2)c1`, the activity change, negative = inhibition is -1.57% (inactive).

`CCn1c(=O)[nH]c2ccccc21`: the activity change, negative = inhibition is 10.3% (inactive) and 2.46% (inactive).

In the case of `CCCCC/C=C\C[C@@H](O)/C=C/C=C/C=C\[C@@H](O)CCCC(=O)O`, the activity change, negative = inhibition was 7.41% (inactive).

On to `CCOc1cc2ncc(C#N)c(Nc3ccc(OCc4ccccn4)c(Cl)c3)c2cc1NC(=O)/C=C/CN(C)C`, for which the activity change, negative = inhibition was -78.7% (active).

Consider `C1=C/COCc2cc(ccc2OCCN2CCCC2)Nc2nccc(n2)-c2cccc(c2)COC/1`, for which the activity change, negative = inhibition is -80.3% (active).

`CC(=O)OCC(=O)[C@@]1(O)CCC2C3CCC4=CC(=O)CC[C@]4(C)[C@@]3(F)[C@@H](O)C[C@@]21C` (stereo partly drawn): the activity change, negative = inhibition is -4.8% (inactive).

Take `C1CCN2C[C@@H]3C[C@H](CN4CCCC[C@@H]34)[C@H]2C1`: the activity change, negative = inhibition was 13.5% (inactive).
